Screening data: PubChem, several laboratories
Mtb hypoxia inh: inhibitors of hypoxia-regulated fluorescent reporter in Mycobacterium tuberculosis; fluorescence inhibition, % (no concentration beside the values); hit rate 0.1% among 300,000; AID 1159583; M. tuberculosis hypoxia-regulated fluorescent reporter, fluorescence; in the data active = fluorescence inhibition mostly above about 23%, no sharp cut-off; inactive = mostly below about 17%
Mtb FBA inh: inhibitors of M. tuberculosis fructose-bisphosphate aldolase; P9WQA3; purified M. tuberculosis FBA, fluorescence read-out; inhibition, % at 1 µM; hit rate 2.3% among 360,000; AID 588726; in the data active = inhibition above about 27%;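 also: 0% = vehicle and 100% = reference inhibitor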
Target sequence (P9WQA3 whole entry, looked up): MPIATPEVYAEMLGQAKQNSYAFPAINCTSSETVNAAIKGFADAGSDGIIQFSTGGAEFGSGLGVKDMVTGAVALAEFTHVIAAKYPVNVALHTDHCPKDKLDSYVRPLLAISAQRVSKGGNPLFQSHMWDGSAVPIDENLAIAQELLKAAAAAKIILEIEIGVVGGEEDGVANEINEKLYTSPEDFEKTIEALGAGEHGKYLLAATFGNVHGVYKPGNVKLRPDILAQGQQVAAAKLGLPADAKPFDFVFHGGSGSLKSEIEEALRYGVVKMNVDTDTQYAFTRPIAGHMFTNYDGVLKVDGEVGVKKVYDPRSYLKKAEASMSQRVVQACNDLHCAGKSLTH
GDH-TPI inh: counter-screen for M. tuberculosis FBA inhibitors: GDH-TPI coupled enzymes; GDH-TPI coupled enzyme counterscreen, NADH absorbance; inhibition, % at 4.8 µM; hit rate 1.2% among 360,000; AID 588335; in the data active = inhibition above about 30%;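 also: 0% = DMSO wells and 100% = wells lacking the enzyme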
FadD28 FP inh: blocks FadD28 binding to the bisubstrate probe. fluorescence polarization. inhibition, % at 12.5 µM. hit rate 0.22% among 360,000. AID 588549; in the data active = inhibition above about 8.5%, passing the limit was not always enough
BioA inh: inhibitors of Mycobacterium tuberculosis BioA enzyme; purified M. tuberculosis BioA enzyme, plate reader; AID 602481; hit rate 0.096% among 360,000; inhibition, % at 9.99 µM; in the data active = inhibition above about 40%
The depositor's hits bear a star; · = not tested or not shown; + = active, no number. Sampled rows, rich in hits. Any-hit rate of the full collection: about 2.9%.

SMILES	Mtb hypoxia inh	Mtb FBA inh	GDH-TPI inh	FadD28 FP inh	BioA inh
CC(Oc1ccc(Cl)cc1)C(=O)Nc1ccc(S(=O)(=O)Nc2nccs2)cc1 (stereo not drawn)	-3	107*	3	0	1
CCCCn1nc2cc(C(=O)NCCCCc3ccccc3)ccc2c1OCC	4	24	-2	-2	-1
O=C1CC(c2ccc(O)c(O)c2)Oc2cc(O)cc(O)c21 (stereo not drawn)	·	6	31*	-5	0
Cc1ccnc(NC(=O)/C=C/c2cccs2)c1	1	6	31*	0	-2
CNc1nc(-c2ccccc2)cc(C)c1S(C)(=O)=O	·	+	6	-4	·
Cc1noc(C)c1NC(=O)Nc1ccc2c(c1)C(=O)N([C@H](C)CO)C[C@@H](C)[C@H](CN(C)C(=O)Nc1c(C)noc1C)O2	·	·	·	·	0
CC(=O)NCCC1CCN(c2nc3nonc3nc2N(C)Cc2ccccc2)CC1	10	0	37*	-5	·
CC(=NNC(=O)c1ccccc1)c1ccc(-n2ccnc2)cc1	14	·	·	·	·
Cc1cccn2c(=O)c3cc(C(=O)NC(C)c4ccccc4)c(=N)n(CCCn4ccnc4)c3nc12 (stereo not drawn)	20	161*	0	-5	·
C=CCN1C=CC(=O)[C@@H](OC(=O)Nc2ccc(Br)cc2)[C@H]1c1ccccc1Br	·	4	33*	-1	19
O=C(O)c1ccc(N/N=C2/CCCc3ccccc32)cc1	·	2	79*	3	·
CC(C)NC(=O)N1[C@@H](C#N)[C@H](c2ccc(C#CC3CC3)cc2)[C@@H]1CO	·	·	·	·	1
Cc1ccc(-c2c(C(=O)N/N=C/c3ccc4c(c3)OCO4)nnn2-c2nonc2N)cc1	·	4	43*	-1	-2
CC(CC(=O)Nc1ccc2c(c1)c(=O)n(C)n2-c1ccccc1)c1ccccc1 (stereo not drawn)	·	13	5	-3	-1
CCOC(=O)N1CCC(NC(=O)c2ccc3c(c2)N=C(C)c2ccccc2S3)CC1	-9	2	6	-2	-1
CCNC(=O)C[C@@H]1CC[C@@H](NS(=O)(=O)c2ccc(F)cc2)[C@H](CO)O1	·	·	·	·	0
C[C@@H]1CN([C@@H](C)CO)C(=O)c2cccc(NC(=O)C3CC3)c2O[C@H]1CN(C)C	·	·	·	·	0
COc1cc2c(c(OC)c1OC)C(=O)C(=Cc1ccccc1)O2	2	-1	36*	-5	0
COC(=O)c1c(C(=O)OC)c(C)n(Cc2ccco2)c1C	·	-1	4	1	1
Oc1ccc(C=Nc2ccccc2-c2nc3ccccc3[nH]2)c(O)c1	2	166*	33*	-2	1
CCCc1cc(=O)oc2c(CNc3ccc(OCC)cc3)c(O)ccc12	1	165*	9	2	0
COc1ccc(-c2nc(C#N)c(NC(C)c3ccccc3)o2)cc1OC (stereo not drawn)	10	144*	13	-1	0
CC(C)CC#Cc1cnc2c(c1)C(=O)N([C@H](C)CO)C[C@H](C)[C@@H](CN(C)C(=O)c1ccccc1)O2	·	·	·	·	-1
COC(=O)C1=C(c2ccc(F)cc2OCc2ccccc2)CC2CCC1N2C(=O)NCCCc1ccccc1 (stereo not drawn)	6	·	·	·	·
COc1ccccc1C(=O)NN=C(C)CC(=O)Nc1ccc(Cl)cn1	-1	·	·	·	·
SMILES	Mtb hypoxia inh	Mtb FBA inh	GDH-TPI inh	FadD28 FP inh	BioA inh
CC(C)CN(C(=O)c1cc([N+](=O)[O-])cc([N+](=O)[O-])c1)C1CCS(=O)(=O)C1 (stereo not drawn)	8	-1	6	-2	1
Cc1cc(C)n2cc(CSCc3ccccc3)nc2n1	-6	160*	-1	-3	7
COc1cc(/C=C2/NC(=O)NC2=O)ccc1OCC(=O)Nc1ccc(F)cc1	0	-1	15	-4	-1
C[C@H](O)[C@H](O)[C@H]1CNc2nc(N)[nH]c(=O)c2N1	·	73*	18	-2	-2
CCOc1ccc(/C=N/NC(=O)c2ccc(Cn3cc(Br)cn3)o2)cc1	·	6	29	0	·
CCc1cc(=O)oc2c(CN3CCN(C)CC3)c(O)c(Cl)cc12	-3	+	44*	0	-3
COc1cc(-c2nc3ccccn3c2N=Cc2ccc(F)cc2)ccc1O	4	·	·	·	·
Cc1cc(OCC(=O)N(C)c2ccccc2)cc2c1C(=O)CC(C)(C)O2	4	8	1	-3	-1
O=C(NC1CCCCC1)N(Cc1cc2cc3c(cc2[nH]c1=O)OCCO3)C1CCCCC1	4	8	35*	1	5
Cc1ccc(/C=N\Nc2nc3ccc(Cl)cc3[nH]2)o1	·	-1	45*	-3	-1
C[C@@H]1CN([C@H](C)CO)C(=O)Cc2cc(NC(=O)Cc3ccccc3)ccc2O[C@H]1CN(C)C(=O)Nc1ccc2c(c1)OCO2	·	·	·	·	1
